Source: PubChem BioAssay AID1159580 (chemical genetic matrix, 2015)
Values joined by “and” are separate entries in the source; they are usually repeats but may differ in a detail not shown here. Identical values can stand only once. Hit rate of the full screen: of about 5,500 compounds, about 2,000 (36%) were called active. Not shown: some 18% with an inconclusive outcome. The list shows a part of the results. Unmarked numbers belong to inactive results. Rule as the data show it: active = normalized growth mostly below about 0.91 (no sharp cut-off); inconclusive = no clear call, values can overlap the other calls; inactive = mostly above about 0.92.

Assay: chemical genetic growth profiling, strain panel (AID 1159580);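 also: tested at 20 µM; growth read once vehicle control cultures reached saturation at 30 °C; 1 = growth at the plate median or of vehicle wells; lower values mean less growth of the strain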
Details: S. cerevisiae deletion strains, growth OD

Molecule `N#Cc1ccc2c(c1)N(CCCN1CCC(O)CC1)c1ccccc1S2` has a normalized growth (locus YAL013W, strain DEP1, hits give low values) of 1, a normalized growth (locus YAL021C, strain ccr4, hits give low values) of 1.01 and a normalized growth (locus YAL026C, strain drs2, hits give low values) of 0.99. The normalized growth (locus YAL030W, strain snc1, hits give low values) was 0.999, the normalized growth (locus YBL061C, strain skt5, hits give low values) was 0.984 and the normalized growth (locus YBR009C, strain hhf1, hits give low values) was 0.953. The normalized growth (locus YBR021W, strain FUR4, hits give low values) was 1, the normalized growth (locus YBR023C, strain chs3, hits give low values) was 0.982 and the normalized growth (locus YBR171W, strain sec66, hits give low values) was 1. The normalized growth (locus YBR229C, strain ROT2, hits give low values) was 1.02, the normalized growth (locus YBR231C, strain swc5, hits give low values) was 0.994 and the normalized growth (locus YBR279W, strain paf1, hits give low values) was 0.987. It also gave a normalized growth (locus YCL011C, strain gbp2, hits give low values) of 0.989, a normalized growth (locus YCL016C, strain dcc1, hits give low values) of 0.987 and a normalized growth (locus YCL029C, strain bik1, hits give low values) of 1.03. It also gave a normalized growth (locus YCL061C, strain MRC1, hits give low values) of 0.992, a normalized growth (locus YCL069W, strain vba3, hits give low values) of 0.993 and a normalized growth (locus YCR088W, strain abp1, hits give low values) of 0.996. For the same molecule, the normalized growth (locus YDL005C, strain med2, hits give low values) was 0.991, the normalized growth (locus YDL035C, strain GPR1, hits give low values) was 1.01 and the normalized growth (locus YDL040C, strain nat1, hits give low values) was 0.975. For the same molecule, the normalized growth (locus YDL074C, strain BRE1, hits give low values) was 1, the normalized growth (locus YDL101C, strain DUN1, hits give low values) was 1 and the normalized growth (locus YDL134C, strain PPH21, hits give low values) was 1.01. For the same molecule, the normalized growth (locus YDL185W, strain tfp1, hits give low values) was 1.03, the normalized growth (locus YDL192W, strain arf1, hits give low values) was 1.03 and the normalized growth (locus YDR001C, strain nth1, hits give low values) was 0.992. It also gave a normalized growth (locus YDR069C, strain doa4, hits give low values) of 0.995, a normalized growth (locus YDR101C, strain arx1, hits give low values) of 1.01 and a normalized growth (locus YDR137W, strain rgp1, hits give low values) of 1.02. For the same molecule, the normalized growth (locus YDR150W, strain NUM1, hits give low values) was 0.999, the normalized growth (locus YDR159W, strain sac3, hits give low values) was 0.979 and the normalized growth (locus YDR162C, strain NBP2, hits give low values) was 1.02. It also gave a normalized growth (locus YDR195W, strain ref2) of 1, a normalized growth (locus YDR297W, strain sur2, hits give low values) of 0.99 and a normalized growth (locus YDR318W, strain mcm21, hits give low values) of 1.02. For the same molecule, the normalized growth (locus YDR334W, strain swr1, hits give low values) was 0.996, the normalized growth (locus YDR335W, strain msn5, hits give low values) was 0.996 and the normalized growth (locus YDR388W, hits give low values) was 1.03. For the same molecule, the normalized growth (locus YDR392W, strain spt3, hits give low values) was 0.72 (active), the normalized growth (locus YDR502C, strain sam2, hits give low values) was 1.01 and the normalized growth (locus YEL003W, strain gim4, hits give low values) was 1. For the same molecule, the normalized growth (locus YEL037C, strain rad23, hits give low values) was 0.996, the normalized growth (locus YEL061C, strain CIN8 (second series), hits give low values) was 0.994 and the normalized growth (locus YEL061C, strain CIN8, hits give low values) was 1. The normalized growth (locus YER015W, strain faa2, hits give low values) was 1, the normalized growth (locus YER016W, strain bim1, hits give low values) was 0.996 and the normalized growth (locus YER110C, hits give low values) was 1.02. The normalized growth (locus YER111C, strain swi4, hits give low values) was 0.984, the normalized growth (locus YER155C, strain BEM2 (second series), hits give low values) was 0.912 and the normalized growth (locus YER155C, strain BEM2, hits give low values) was 1. It also gave a normalized growth (locus YER167W, strain BCK2, hits give low values) of 1.01, a normalized growth (locus YFR010W, strain ubp6, hits give low values) of 0.999 and a normalized growth (locus YGL078C, strain dbp3, hits give low values) of 1.01. For the same molecule, the normalized growth (locus YGL086W, strain mad1, hits give low values) was 1.02, the normalized growth (locus YGL167C, strain pmr1, hits give low values) was 0.995 and the normalized growth (locus YGL173C, strain kem1, hits give low values) was 0.991. It also gave a normalized growth (locus YGL227W, strain vid30, hits give low values) of 0.996, a normalized growth (locus YGL240W, strain doc1, hits give low values) of 0.97 and a normalized growth (locus YGL248W, strain PDE1, hits give low values) of 1.01. For the same molecule, the normalized growth (locus YGL253W, strain hxk2, hits give low values) was 0.991, the normalized growth (locus YGR078C, strain PAC10, hits give low values) was 0.998 and the normalized growth (locus YGR135W, strain pre9, hits give low values) was 1.01. For the same molecule, the normalized growth (locus YGR229C, strain SMI1, hits give low values) was 1, the normalized growth (locus YGR252W, strain gcn5, hits give low values) was 1.01 and the normalized growth (locus YHR013C, strain ard1, hits give low values) was 0.897. For the same molecule, the normalized growth (locus YHR027C, strain rpn1, hits give low values) was 0.997, the normalized growth (locus YHR030C, strain SLT2, hits give low values) was 1.01 and 1.03 and the normalized growth (locus YHR079C, strain IRE1 (second series), hits give low values) was 1.02. The normalized growth (locus YHR079C, strain IRE1, hits give low values) was 1.04, the normalized growth (locus YHR094C, strain hxt1, hits give low values) was 1.02 and the normalized growth (locus YHR129C, strain ARP1, hits give low values) was 1. For the same molecule, the normalized growth (locus YHR142W, strain chs7, hits give low values) was 0.997, the normalized growth (locus YHR200W, strain rpn10, hits give low values) was 1.02 and the normalized growth (locus YIL066C, strain RNR3, hits give low values) was 1.01. It also gave a normalized growth (locus YIL073C, strain SPO22, hits give low values) of 1.03, a normalized growth (locus YIL125W, strain kgd1, hits give low values) of 1.03 and a normalized growth (locus YIR030C, strain dcg1, hits give low values) of 1.03. The normalized growth (locus YJL092W, strain hpr5, hits give low values) was 1, the normalized growth (locus YJL095W, strain BCK1 (second series), hits give low values) was 0.988 and the normalized growth (locus YJL095W, strain BCK1, hits give low values) was 0.983 and 1.04. It also gave a normalized growth (locus YJL115W, strain asf1, hits give low values) of 0.994, a normalized growth (locus YJL129C, strain trk1, hits give low values) of 0.994 and a normalized growth (locus YJL134W, strain LCB3, hits give low values) of 1. It also gave a normalized growth (locus YJL154C, strain vps35, hits give low values) of 0.987, a normalized growth (locus YJL164C, strain tpk1, hits give low values) of 0.992 and a normalized growth (locus YJL166W, strain qcr8, hits give low values) of 0.997. It also gave a normalized growth (locus YJL168C, strain set2, hits give low values) of 1.02, a normalized growth (locus YJL187C, strain SWE1 (second series), hits give low values) of 1.01 and a normalized growth (locus YJL187C, strain SWE1, hits give low values) of 0.998. The normalized growth (locus YJR043C, strain POL32, hits give low values) was 1.01 and the normalized growth (locus YJR066W, strain TOR1, hits give low values) was 0.955.
